This is an account of results in PubChem BioAssay (EPA / NIEHS).

A word on the AC50: it is the concentration giving half of the maximal activity seen.

The target in assay [1] is rat CYP3A2, Cyp3a2 (gene 266682) (UniProt P05183). Description: NVS_ADME_rCYP3A2: NovaScreen (NVS) CYP450-related Enzyme Activity (ADME) Assay for rat CYP3A2 (AID 2283128). The method in brief: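 Cell-free rat CYP3A2 enzyme assay with fluorescent substrate, read 0.5 h after dosing. Primary duplicate screen at 10 uM; actives run in concentration-response up to 20 uM, relative to acetonitrile baseline.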

Assay [2] addresses human Dual Specificity Protein Phosphatase 3 (DUSP3), DUSP3 (gene 1845) (UniProt P51452). Description: NVS_ENZ_hDUSP3: NovaScreen (NVS) Enzymatic Assay for human Dual Specificity Protein Phosphatase 3 (DUSP3) (AID 2283152). The method in brief: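 Cell-free assay with recombinant human DUSP3 and fluorogenic substrate, read by fluorescence intensity. Primary screen ran duplicate at 25 uM; actives followed up in concentration series; loss of signal versus DMSO scored.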

Assay [3] deals with human Ephrin type-B Receptor 1 (EphB1), EPHB1 (gene 2047) (UniProt P54762). Description: NVS_ENZ_hEphB1: NovaScreen (NVS) Enzymatic Assay for human Ephrin type-B Receptor 1 (EphB1) (AID 2283154). The method in brief: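 Cell-free kinase assay with recombinant enzyme, fluorescent substrate and electrophoretic mobility-shift separation of substrate and product; read 1 h after dosing. Single-concentration duplicate screen at 25 uM; loss of signal versus DMSO baseline.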

Assay [4] has as its target human Esterase Plasma (ES), BCHE (gene 590) (UniProt P06276). Description: NVS_ENZ_hES: NovaScreen (NVS) Enzymatic Assay for human Esterase Plasma (ES) (AID 2283157). The method in brief: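 Esterase from human plasma, cell-free, colorimetric absorbance read 0.25 h after dosing. Screened at 25 uM in duplicate, with threshold-passing chemicals run in concentration-response up to 50 uM; loss of signal fitted versus DMSO.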

In assay [5] the target is human AKT serine/threonine Kinase 2 (AKT2), AKT2 (gene 208) (UniProt P31751). Description: NVS_ENZ_hAKT2: NovaScreen (NVS) Enzymatic Assay for human AKT serine/threonine Kinase 2 (AKT2) (AID 2283141). The method in brief: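 Cell-free fluorescence/electrophoretic mobility shift readout of recombinant human AKT2 activity, 1 h after chemical dosing. Duplicate primary screen at 25 uM, then singleton concentration-response up to 50 uM; loss of signal versus DMSO baseline.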

Assay [6] deals with human Casein Kinase 1-delta (CK1D), CSNK1D (gene 1453) (UniProt P48730). Description: NVS_ENZ_hCK1D: NovaScreen (NVS) Enzymatic Assay for human Casein Kinase 1-delta (CK1D) (AID 2283148). The method in brief: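 Recombinant human CK1-delta, cell-free; fluorescent substrate with electrophoretic mobility-shift separation of product, read 1 h after dosing. Single 25 uM duplicate screen, then concentration-response up to 50 uM; loss of signal vs DMSO.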

The target in assay [7] is Histone deacetylase 3 (Homo sapiens) (UniProt O15379). Description: NVS_ENZ_hHDAC3: NovaScreen (NVS) Enzymatic Assay for human Histone Deacetylase 3 (HDAC3) (AID 2283163). The method in brief: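 Recombinant human HDAC3 with fluorescent substrate, 1 h after dosing; product separated from substrate by electrophoretic mobility shift and read by fluorescence. Primary screen at 25 uM in duplicate; actives (e.g. ≥30% inhibition) retested in concentration-response up to 50 uM.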

Assay [8] has as its target human Beta-secretase (BACE), BACE1 (gene 23621) (UniProt P56817). The assay is described as follows: NVS_ENZ_hBACE: NovaScreen (NVS) Enzymatic Assay for human Beta-secretase (BACE) (AID 2283140).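 Note: hits are inhibitors that reduce fluorescent substrate signal versus DMSO.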 The method in brief:
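Cell-free assay of recombinant Sf9-expressed human BACE with fluorescent substrate, read by fluorescence intensity after 1 h. Primary screen in duplicate at 25 uM; actives then run in concentration series; loss of signal relative to DMSO.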

Assay [9] has as its target human Elastase, ELANE (gene 1991) (UniProt P08246). The assay is described as follows: NVS_ENZ_hElastase: NovaScreen (NVS) Enzymatic Assay for human Elastase (AID 2283153). The method in brief:
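Cell-free elastase from human neutrophils, 1.5 h after dosing, activity read by absorbance. Primary screen in duplicate at 25 uM; hits (e.g., 30% inhibition) rerun in singleton concentration-response up to 50 uM, fitted versus DMSO.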

For assay [10], the target named is human Casein Kinase 2- alpha 2 beta 2 (CK2a2b2), CSNK2A1 (gene 1457) (UniProt P68400). Description: NVS_ENZ_hCK2a2b2: NovaScreen (NVS) Enzymatic Assay for human Casein Kinase 2- alpha 2 beta 2 (CK2a2b2) (AID 2283147). The method in brief: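 Cell-free recombinant CK2 α2β2 holoenzyme with a fluorescent peptide substrate; product separated by electrophoretic mobility shift and read 1 h after dosing. Single-point screen at 25 uM in duplicate; actives were followed with concentration-response up to 50 uM versus DMSO.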

Assay [11] deals with human Ephrin type-A Receptor 1 (EphA1), EPHA1 (gene 2041) (UniProt P21709). The assay is described as follows: NVS_ENZ_hEphA1: NovaScreen (NVS) Enzymatic Assay for human Ephrin type-A Receptor 1 (EphA1) (AID 2283158).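 Note: activity is signal loss versus DMSO meaning EphA1 kinase inhibition.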 The method in brief: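 Cell-free enzymatic assay with recombinant EphA1 and fluorescent substrate; product separated by electrophoretic mobility shift, fluorescence intensity read 1 hour after dosing. Loss of signal versus DMSO baseline; primary duplicate screen at 25 uM, actives followed to 50 uM top concentration.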

Assay [12] concerns the target human FYN Proto-Oncogene, Src family Tyrosine Kinase (Fyn), FYN (gene 2534) (UniProt P06241). The assay is described as follows: NVS_ENZ_hFyn: NovaScreen (NVS) Enzymatic Assay for human FYN Proto-Oncogene, Src family Tyrosine Kinase (Fyn) (AID 2283161). The method in brief: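 Recombinant enzyme with fluorescent substrate, product separated by electrophoretic mobility shift; read 1 h after dosing. Duplicate 25 uM single-point screen, actives retested in concentration series; loss of signal vs DMSO.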

Assay [13] concerns the target human Colony Stimulating Factor 1 Receptor (CSF1R), CSF1R (gene 1436) (UniProt P07333). The assay is described as follows: NVS_ENZ_hCSF1R: NovaScreen (NVS) Enzymatic Assay for human Colony Stimulating Factor 1 Receptor (CSF1R) (AID 2283150). The method in brief:
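Cell-free recombinant human CSF1R kinase with fluorescent substrate, product separated by electrophoretic mobility shift; read 1 h after dosing. Primary screen at 25 uM in duplicate, actives then in concentration-response up to 50 uM, relative to DMSO.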

Assay [14] has as its target human Caspase 8 (CASP8), CASP8 (gene 841) (UniProt Q14790). Description: NVS_ENZ_hCASP8: NovaScreen (NVS) Enzymatic Assay for human Caspase 8 (CASP8) (AID 2283146). The method in brief: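 E. coli-expressed enzyme was used in a cell-free fluorogenic substrate assay read 1 h after dosing. Loss of signal was scored relative to DMSO, and the primary screen was run in duplicate at 25 uM.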

In the next assay the target is CDK2 (gene 1017) (UniProt P24941). The assay is described as follows: NVS_ENZ_hCDK2: NovaScreen (NVS) Enzymatic Assay for human Cyclin-Cependent Kinase 2 (CDK2) (AID 2283144). The method in brief:
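Cell-free recombinant human CDK2 with fluorescent substrate, product separated by electrophoretic mobility shift; 1 hr read. Primary screen at 25 uM in duplicate, actives retested in concentration-response up to 50 uM; loss of signal versus DMSO.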

Inconclusive results are not listed. Activity calls are given as the source filed them. Rule for the calls: active = hit-call score of the fitted dose curve at least 0.9, where 1 is the maximum; inconclusive = response in the unintended direction; inactive = score below 0.9.

human Casein Kinase 1-delta (CK1D), CSNK1D (gene 1453), sequence (P48730 whole entry, looked up): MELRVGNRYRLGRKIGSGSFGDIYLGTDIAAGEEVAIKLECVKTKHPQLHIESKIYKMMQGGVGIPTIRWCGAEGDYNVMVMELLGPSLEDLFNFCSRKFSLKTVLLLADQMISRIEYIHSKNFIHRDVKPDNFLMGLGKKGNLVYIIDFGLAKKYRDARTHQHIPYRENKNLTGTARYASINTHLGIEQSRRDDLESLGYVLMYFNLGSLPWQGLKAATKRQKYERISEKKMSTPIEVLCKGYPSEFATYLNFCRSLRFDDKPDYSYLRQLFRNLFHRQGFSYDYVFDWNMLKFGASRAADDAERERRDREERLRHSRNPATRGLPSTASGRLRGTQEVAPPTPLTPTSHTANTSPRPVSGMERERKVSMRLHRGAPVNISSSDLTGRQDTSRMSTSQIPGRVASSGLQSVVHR
human Ephrin type-B Receptor 1 (EphB1), EPHB1 (gene 2047), sequence (P54762 whole entry, looked up): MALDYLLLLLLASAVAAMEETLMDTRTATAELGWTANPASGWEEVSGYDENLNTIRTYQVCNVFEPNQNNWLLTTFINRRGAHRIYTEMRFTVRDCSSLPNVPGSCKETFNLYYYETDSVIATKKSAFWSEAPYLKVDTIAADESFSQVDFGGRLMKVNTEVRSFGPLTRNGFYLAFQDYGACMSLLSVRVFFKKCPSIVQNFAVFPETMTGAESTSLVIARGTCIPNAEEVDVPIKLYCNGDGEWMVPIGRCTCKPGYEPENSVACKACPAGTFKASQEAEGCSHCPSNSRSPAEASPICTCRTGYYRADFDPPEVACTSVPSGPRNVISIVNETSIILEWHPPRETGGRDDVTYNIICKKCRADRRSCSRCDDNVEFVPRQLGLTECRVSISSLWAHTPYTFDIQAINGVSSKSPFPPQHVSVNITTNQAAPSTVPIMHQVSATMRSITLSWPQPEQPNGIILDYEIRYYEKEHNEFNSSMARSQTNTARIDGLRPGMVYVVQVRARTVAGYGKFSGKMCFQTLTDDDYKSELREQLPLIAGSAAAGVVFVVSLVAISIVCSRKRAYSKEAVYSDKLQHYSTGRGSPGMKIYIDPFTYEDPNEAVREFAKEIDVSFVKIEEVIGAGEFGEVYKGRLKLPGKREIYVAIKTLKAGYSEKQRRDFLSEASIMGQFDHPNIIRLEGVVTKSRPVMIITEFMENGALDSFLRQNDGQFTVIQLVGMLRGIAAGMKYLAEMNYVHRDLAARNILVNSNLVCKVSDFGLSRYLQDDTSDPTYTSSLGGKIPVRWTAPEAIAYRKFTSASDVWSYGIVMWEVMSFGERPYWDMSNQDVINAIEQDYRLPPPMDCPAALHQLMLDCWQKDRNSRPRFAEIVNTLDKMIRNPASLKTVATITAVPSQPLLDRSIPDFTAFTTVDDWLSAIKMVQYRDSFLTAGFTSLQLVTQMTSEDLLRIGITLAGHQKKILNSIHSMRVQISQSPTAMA
human Esterase Plasma (ES), BCHE (gene 590), sequence (P06276 whole entry, looked up): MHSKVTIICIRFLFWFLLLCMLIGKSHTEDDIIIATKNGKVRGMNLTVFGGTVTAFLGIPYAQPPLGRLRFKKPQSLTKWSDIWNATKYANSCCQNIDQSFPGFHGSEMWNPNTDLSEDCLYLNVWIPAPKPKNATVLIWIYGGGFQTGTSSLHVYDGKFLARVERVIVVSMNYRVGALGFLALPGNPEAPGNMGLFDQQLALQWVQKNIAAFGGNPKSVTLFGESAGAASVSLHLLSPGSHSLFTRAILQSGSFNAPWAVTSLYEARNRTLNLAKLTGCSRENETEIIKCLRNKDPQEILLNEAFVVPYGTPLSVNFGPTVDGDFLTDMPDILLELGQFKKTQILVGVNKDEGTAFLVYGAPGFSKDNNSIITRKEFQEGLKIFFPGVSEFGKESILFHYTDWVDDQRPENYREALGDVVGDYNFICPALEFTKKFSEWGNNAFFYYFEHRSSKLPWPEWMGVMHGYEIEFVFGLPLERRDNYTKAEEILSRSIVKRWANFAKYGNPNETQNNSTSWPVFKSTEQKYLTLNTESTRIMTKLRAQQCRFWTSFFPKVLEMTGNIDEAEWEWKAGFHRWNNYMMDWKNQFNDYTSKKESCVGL
human Ephrin type-A Receptor 1 (EphA1), EPHA1 (gene 2041), sequence (P21709 whole entry, looked up): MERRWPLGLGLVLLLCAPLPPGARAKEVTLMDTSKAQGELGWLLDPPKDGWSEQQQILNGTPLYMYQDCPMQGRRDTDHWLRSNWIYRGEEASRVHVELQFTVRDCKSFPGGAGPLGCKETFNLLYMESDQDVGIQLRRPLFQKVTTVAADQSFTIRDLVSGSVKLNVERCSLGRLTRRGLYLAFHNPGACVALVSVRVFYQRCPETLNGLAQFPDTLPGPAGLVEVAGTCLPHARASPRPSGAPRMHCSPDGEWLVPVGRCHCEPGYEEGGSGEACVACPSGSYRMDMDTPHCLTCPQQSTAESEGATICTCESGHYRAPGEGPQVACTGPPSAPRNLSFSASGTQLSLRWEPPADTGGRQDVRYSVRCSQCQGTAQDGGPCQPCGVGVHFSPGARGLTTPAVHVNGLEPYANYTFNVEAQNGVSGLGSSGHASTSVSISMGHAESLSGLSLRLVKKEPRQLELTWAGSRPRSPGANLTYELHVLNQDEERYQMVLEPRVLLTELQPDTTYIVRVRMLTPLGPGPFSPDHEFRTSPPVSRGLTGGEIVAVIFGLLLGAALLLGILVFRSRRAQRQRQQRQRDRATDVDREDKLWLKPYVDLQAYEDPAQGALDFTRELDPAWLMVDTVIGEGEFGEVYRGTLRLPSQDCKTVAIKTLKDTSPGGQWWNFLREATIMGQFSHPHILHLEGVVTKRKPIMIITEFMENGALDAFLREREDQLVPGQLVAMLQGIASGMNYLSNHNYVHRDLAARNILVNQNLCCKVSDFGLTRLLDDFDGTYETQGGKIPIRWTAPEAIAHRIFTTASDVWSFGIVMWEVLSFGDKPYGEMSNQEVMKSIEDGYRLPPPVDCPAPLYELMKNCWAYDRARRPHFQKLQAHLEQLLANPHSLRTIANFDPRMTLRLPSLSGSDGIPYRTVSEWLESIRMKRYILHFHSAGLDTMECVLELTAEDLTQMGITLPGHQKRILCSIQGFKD
human Dual Specificity Protein Phosphatase 3 (DUSP3), DUSP3 (gene 1845), sequence (P51452 whole entry, looked up): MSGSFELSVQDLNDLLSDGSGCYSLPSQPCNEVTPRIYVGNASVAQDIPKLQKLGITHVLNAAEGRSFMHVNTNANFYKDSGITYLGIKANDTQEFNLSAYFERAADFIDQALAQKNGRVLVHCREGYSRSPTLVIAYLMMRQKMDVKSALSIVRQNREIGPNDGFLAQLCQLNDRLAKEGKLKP
human Beta-secretase (BACE), BACE1 (gene 23621), sequence (P56817 whole entry, looked up): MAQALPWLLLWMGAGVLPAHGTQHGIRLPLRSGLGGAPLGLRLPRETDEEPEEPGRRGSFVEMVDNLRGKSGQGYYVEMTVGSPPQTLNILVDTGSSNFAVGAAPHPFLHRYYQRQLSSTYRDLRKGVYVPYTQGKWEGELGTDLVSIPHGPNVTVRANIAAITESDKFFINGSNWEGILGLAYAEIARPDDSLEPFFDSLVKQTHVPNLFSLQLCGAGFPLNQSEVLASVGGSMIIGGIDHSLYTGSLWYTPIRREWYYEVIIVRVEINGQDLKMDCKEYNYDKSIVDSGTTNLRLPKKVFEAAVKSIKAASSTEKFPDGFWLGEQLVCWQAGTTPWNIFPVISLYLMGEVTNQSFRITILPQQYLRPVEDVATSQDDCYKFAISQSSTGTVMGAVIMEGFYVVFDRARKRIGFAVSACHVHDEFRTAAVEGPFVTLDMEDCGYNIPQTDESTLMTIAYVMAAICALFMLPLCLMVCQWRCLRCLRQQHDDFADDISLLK
human Colony Stimulating Factor 1 Receptor (CSF1R), CSF1R (gene 1436), sequence (P07333 whole entry, looked up): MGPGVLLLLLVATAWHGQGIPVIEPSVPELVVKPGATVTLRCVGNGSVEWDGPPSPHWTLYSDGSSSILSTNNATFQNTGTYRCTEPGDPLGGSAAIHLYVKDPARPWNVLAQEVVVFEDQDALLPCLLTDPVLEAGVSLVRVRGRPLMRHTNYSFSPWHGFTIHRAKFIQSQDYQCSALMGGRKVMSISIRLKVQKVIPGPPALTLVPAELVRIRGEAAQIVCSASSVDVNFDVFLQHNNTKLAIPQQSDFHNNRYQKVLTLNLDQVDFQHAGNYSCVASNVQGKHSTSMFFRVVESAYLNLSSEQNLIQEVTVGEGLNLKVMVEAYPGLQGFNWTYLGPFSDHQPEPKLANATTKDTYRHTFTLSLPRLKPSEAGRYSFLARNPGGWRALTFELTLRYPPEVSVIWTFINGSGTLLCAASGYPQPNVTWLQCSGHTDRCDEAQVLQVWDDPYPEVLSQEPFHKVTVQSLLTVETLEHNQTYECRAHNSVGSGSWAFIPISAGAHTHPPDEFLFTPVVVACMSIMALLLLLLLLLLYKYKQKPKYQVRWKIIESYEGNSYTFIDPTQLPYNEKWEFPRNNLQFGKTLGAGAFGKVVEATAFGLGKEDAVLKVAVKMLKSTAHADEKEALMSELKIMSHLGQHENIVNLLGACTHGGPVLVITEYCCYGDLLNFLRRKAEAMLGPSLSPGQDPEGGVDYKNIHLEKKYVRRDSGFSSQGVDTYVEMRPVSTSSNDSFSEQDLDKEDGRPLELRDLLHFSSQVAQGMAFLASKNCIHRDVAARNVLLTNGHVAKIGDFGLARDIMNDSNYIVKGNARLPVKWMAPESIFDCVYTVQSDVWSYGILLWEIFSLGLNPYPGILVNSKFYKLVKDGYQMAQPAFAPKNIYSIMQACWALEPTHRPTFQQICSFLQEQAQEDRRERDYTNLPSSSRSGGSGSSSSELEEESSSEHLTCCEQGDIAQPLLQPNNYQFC
human Elastase, ELANE (gene 1991), sequence (P08246 whole entry, looked up): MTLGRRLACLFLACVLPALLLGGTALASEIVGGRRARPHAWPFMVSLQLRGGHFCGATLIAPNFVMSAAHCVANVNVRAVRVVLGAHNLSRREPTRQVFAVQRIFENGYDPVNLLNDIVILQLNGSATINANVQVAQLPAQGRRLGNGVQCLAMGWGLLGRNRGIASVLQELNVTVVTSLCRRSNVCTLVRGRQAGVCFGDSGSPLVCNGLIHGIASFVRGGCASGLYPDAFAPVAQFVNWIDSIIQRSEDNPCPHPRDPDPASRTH

Turning to `CC(C)(C)[C@@H](O)[C@@H](Cc1ccc(Cl)cc1)n1cncn1`, in assay [1], the concentration at half-maximal activity (AC50) was 4.88 µM (active).

Take `COC(=O)CSc1cc(N=c2sc(=O)n3n2CCCC3)c(F)cc1Cl`: the molecule was classed as inactive in assay [2], in assay [3] and in assay [4].

In the case of `OB(O)O`, the molecule was called inactive in [5].

Regarding `CCCOC(=O)NCCCN(C)C`, the outcome in assay [3] was inactive.

Regarding `CCN(CC)C(=O)c1cccc(C)c1`, the molecule was classed as inactive in [4].

For the molecule `CC(=O)[C@H]1CC[C@H]2[C@@H]3CCC4=CC(=O)CC[C@]4(C)[C@H]3CC[C@]12C`, in [6], the call was inactive.

On to `COC(=O)c1ccc(CNS(C)(=O)=O)cc1S(=O)(=O)NC(=O)Nc1nc(OC)cc(OC)n1`, for which the result in assay [7] was inactive.

As for `CCCCCOC(=O)COc1cc(N2C(=O)C3=C(CCCC3)C2=O)c(F)cc1Cl`, the AC50 in [8] is 3.5 µM (active). The molecule was classed as inactive in assay [9].

As to `CC1(C)C(C=C(Cl)Cl)C1C(=O)OCc1cccc(Oc2ccccc2)c1` (centres undefined), the AC50 in [8] was 40.2 µM (active).

Consider `c1ccc2[nH]c(-c3cscn3)nc2c1`, for which the AC50 is 25 µM (active) in assay [10] and 19.8 µM (active) in assay [6]. Also, the molecule was called inactive in [4], in assay [11] and in assay [12].

With `COC(=O)c1c(Cl)nn(C)c1S(=O)(=O)NC(=O)Nc1nc(OC)cc(OC)n1`, the concentration at half-maximal activity (AC50) in assay [6] is 21.1 µM (active).

Consider `CCCCOC(=O)C(C)Oc1ccc(Oc2ccc(C(F)(F)F)cn2)cc1` (centres undefined), for which the AC50 in [8] is 25 µM (active). Further, in assay [13], the call was inactive.

Consider `C[C@]12CC[C@@H]3c4ccc(O)cc4C[C@@H](CCCCCCCCCS(=O)CCCC(F)(F)C(F)(F)F)[C@H]3[C@@H]1CC[C@@H]2O` (some centres undefined), for which the call in assay [8], in assay [14], in assay [2] and in assay [11] was inactive.

On to `O=C(c1ccccc1)C1CCCCC1`, for which the molecule was classed as inactive in [11].

Regarding `CCCCC(CC)COC(=O)c1ccccc1C(=O)O` (centres undefined), in [6], the molecule was classed as inactive.

As to `CCOC(=O)[C@H](C)Oc1ccc(Oc2nc3ccc(Cl)cc3o2)cc1`, the half-maximal activity concentration (AC50) in [13] was 3.18 µM (active).

For `C#CCOC(=O)[C@@H](C)Oc1ccc(Oc2ncc(Cl)cc2F)cc1`, the molecule was called inactive in [2] and in assay [9].

Turning to `CCOC(=O)NCCOc1ccc(Oc2ccccc2)cc1`, the result in assay [2] and in assay [11] was inactive.

Consider `CCNc1nc(N)nc(Cl)n1`, for which the AC50 in [6] is 22.1 µM (active). The outcome in assay [13] was inactive.

As for `O=C(c1ccc(O)cc1O)c1ccc(O)cc1O`, the result in assay [8] and in assay [7] was inactive. Also, the AC50 in the assay with CDK2 (gene 1017) is 17 µM (active); in assay [6], 17.3 µM (active); in assay [13] it was 11.6 µM (active); in assay [11], 25 µM (active); in assay [12], 15.1 µM (active).

On to `CCOC(=O)C(C)Oc1ccc(Oc2nc3ccc(Cl)cc3o2)cc1` (centres undefined), for which the result in [3] and in assay [4] was inactive.

Regarding `CCCN(CCC)c1c([N+](=O)[O-])cc(C(F)(F)F)c(N)c1[N+](=O)[O-]`, the molecule was classed as inactive in assay [14] and in assay [3].
